Screening results from PubChem BioAssay.
Rows were chosen to be rich in hits. Some 1.8% of all compounds tested hit in one or more screens of this group.
NOD2 RIPK2 PPI: blocks binding of human NOD2 to RIPK2. O43353. CHO BLA complementation NOD2-RIPK2, CCF4 ratio. inhibition, % at 4.98 µM. 360,000 compounds, 0.38% hits. AID 624267; in the data active = inhibition above about 21%;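 also: 0% = vehicle only and 100% = reference blocker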
TLR9-MyD88 inh: TLR9-MyD88 interaction inhibition. CHO BLA complementation TLR9-MyD88, CCF4 FRET ratio. inhibition, % at 4.98 µM. 340,000 compounds, 0.21% hits. AID 504734;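 active = inhibition above the mean over all tested compounds plus 3 SD, cut at about 21% in these data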;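 also: 0% = DMSO only wells and 100% = clavulanate BLA inhibitor control wells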
Mcl1-Bid inh: disrupts binding of human Mcl-1 to Bid peptide. Q07820. 220,000 compounds, 0.97% hits. TR-FRET Mcl-1/Bid-Dy647 peptide binding, 1536-well. inhibition, % at 21.7 µM. AID 1021;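 active = compounds that cut the binding signal by more than half at the single screening dose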;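 also: His-tagged Mcl-1 with europium anti-His antibody binding Bid BH3 peptide; 0% = Mcl-1 plus peptide wells and 100% = peptide-only wells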
Target sequence (Q07820 whole entry, looked up): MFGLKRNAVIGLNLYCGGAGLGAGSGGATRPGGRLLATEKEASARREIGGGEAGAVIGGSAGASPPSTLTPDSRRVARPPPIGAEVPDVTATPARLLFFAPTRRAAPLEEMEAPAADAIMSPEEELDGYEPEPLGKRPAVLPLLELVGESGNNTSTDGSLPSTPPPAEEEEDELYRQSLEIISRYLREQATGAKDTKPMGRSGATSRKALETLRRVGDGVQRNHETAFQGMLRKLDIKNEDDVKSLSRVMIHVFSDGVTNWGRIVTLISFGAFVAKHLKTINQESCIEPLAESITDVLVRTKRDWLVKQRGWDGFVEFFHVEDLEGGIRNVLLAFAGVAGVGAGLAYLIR
Mcl1-Noxa inh: Mcl-1/Noxa interaction inhibition; TR-FRET Mcl-1/Noxa peptide binding, 2 h; inhibition, % at 21.7 µM; Q07820; AID 1022; 220,000 compounds, 1.5% hits;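 active = compounds that cut the protein-peptide binding signal by more than 50% relative to plate controls in a single-dose test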;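 also: His-tagged Mcl-1 with rhodamine Noxa BH3 peptide and terbium anti-His antibody; 0% = Mcl-1 plus Noxa peptide wells and 100% = peptide-only wells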
TLR4 MyD88 comp: inhibitors of human TLR4-MyD88 binding. HeLa CL3-4 TLR4/MyD88 BLA complementation, FRET ratio. 200,000 compounds, 0.18% hits. inhibition, % at 8.4 µM. O00206+Q99836. AID 861; in the data active = inhibition above about 25%;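 also: 0% = vehicle and 100% = reference inhibitor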
Bim-Mcl-1: disrupts Bim peptide binding to human Mcl-1 | Q07820 | Bead-based flow cytometry, Bim peptide-Mcl-1 binding | inhibition, % at 10 µM | 190,000 compounds, 0.1% hits | AID 1009; in the data active = inhibition above about 40%;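 also: 0% = no compound tracer wells and 100% = peptide blocker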
TLR9-MyD88 conf: TLR9-MyD88 interaction inhibition, confirmation; inhibition, % at 4.98 µM; 680 compounds, 51% hits; CHO TLR9/MyD88 BLA complementation, CCF4 FRET ratio; shares compounds with TLR9-MyD88 inh; AID 540250;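 active = mean inhibition across three repeats above about 21% taken from the earlier screen, limit read from the data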;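 also: blue over green emission ratio reports constitutive TLR9 MyD88 association via BLA complementation; 0% = DMSO vehicle wells and 100% = clavulanate BLA inhibitor wells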
BLA counter-1: non-selective beta-lactamase inhibitors in TLR9-MyD88 counter-screen. shares compounds with TLR9-MyD88 inh. 680 compounds, 7% hits. inhibition, % at 4.98 µM. CHO-BLA cells, CCF4 FRET ratio, BLA reporter. AID 540251;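 active = mean inhibition above a 50% cutoff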;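 also: counterscreen of TLR9-MyD88 hits on CMV-driven BLA in CHO-K1 cells; 0% = DMSO alone and 100% = clavulanate blocking BLA; higher means less blue over green ratio so more BLA blockade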
TLR9 CHO tox: counter-screen for TLR9-MyD88 inhibitors: cytotoxicity in CHO cells; shares compounds with TLR9-MyD88 inh; luminescence; inhibition, % at 4.98 µM; 680 compounds, 39% hits; AID 588336; in the data active = inhibition above about 11%
NOD2 RIPK2 conf: NOD2-RIPK2 interaction inhibition confirmed; shares compounds with NOD2 RIPK2 PPI; CHO cells, NOD2-RIPK2 BLA complementation, CCF4 FRET; inhibition, % at 4.98 µM; 1,200 compounds, 70% hits; AID 624370;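 active = mean inhibition across replicates above a set limit taken from the earlier primary screen, cut at about 21% in these data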;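 also: 0% = DMSO-only wells and the high end = clavulanate BLA-blocked wells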
BLA counter-2: counter-screen for NOD2-RIPK2 interaction inhibitors: BLA reporter; shares compounds with NOD2 RIPK2 PPI; CHO BLA reporter, CCF4 FRET ratio, counterscreen; inhibition, % at 4.98 µM; 1,200 compounds, 57% hits; AID 624371;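 active = mean inhibition above the low-control mean inhibition plus three low-control SD, cut at about 11% in these data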;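 also: 0% = DMSO only wells and 100% = clavulanate high control wells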
The depositor's hits bear a star.

Results for COc1ccccc1Cn1c(=S)[nH]c2cc(C(=O)N3CCC(C(N)=O)CC3)ccc2c1=O ?
NOD2 RIPK2 PPI: -8; TLR9-MyD88 inh: 7

How did O=[N+]([O-])c1ccc(Cl)c2c1C1C=CCC1C(c1ccccn1)N2 (stereo not drawn) do in these assays?
NOD2 RIPK2 PPI: -11; TLR9-MyD88 inh: -8; Mcl1-Bid inh: -49; Mcl1-Noxa inh: -3; TLR4 MyD88 comp: -8; Bim-Mcl-1: 2

How did Cc1ccc(-n2sc3cc(F)ccc3c2=O)c(C)c1 do in these assays?
NOD2 RIPK2 PPI: 38*; TLR9-MyD88 inh: 30*; TLR9-MyD88 conf: 19; BLA counter-1: -1; TLR9 CHO tox: 85*; NOD2 RIPK2 conf: 26*; BLA counter-2: 15*

Results for N#Cc1c([N+](=O)[O-])cc([N+](=O)[O-])cc1S(=O)(=O)Cc1ccccc1 ?
NOD2 RIPK2 PPI: 86*; TLR9-MyD88 inh: 46*; TLR9-MyD88 conf: 40*; BLA counter-1: 23; TLR9 CHO tox: 98*; NOD2 RIPK2 conf: 92*; BLA counter-2: 34*

What do the screens show for `COc1ccc(S(=O)(=O)N2CCC(C(=O)NN3CCCCC3)CC2)cc1`?
NOD2 RIPK2 PPI: 5; TLR9-MyD88 inh: -1

How did O=S(=O)(c1ccccc1)c1nc(Nc2cccc(O)c2)sc1Cl do in these assays?
NOD2 RIPK2 PPI: 7; TLR9-MyD88 inh: 21*; Mcl1-Bid inh: -46; Mcl1-Noxa inh: 24; TLR4 MyD88 comp: -8; Bim-Mcl-1: -3; TLR9-MyD88 conf: -1; BLA counter-1: -3; TLR9 CHO tox: -1

How did CCCCC1C(=O)N(c2ccccc2)N(c2ccc(O)cc2)C1=O (stereo not drawn) do in these assays?
NOD2 RIPK2 PPI: 68*; TLR9-MyD88 inh: 29*; TLR9-MyD88 conf: 6; BLA counter-1: -1; TLR9 CHO tox: 82*; NOD2 RIPK2 conf: 29*; BLA counter-2: 4

How did CN(C)C(=O)COC(=O)c1ccccc1OCC(=O)Nc1ccc(SC(F)F)cc1 do in these assays?
NOD2 RIPK2 PPI: 6; TLR9-MyD88 inh: -7; Mcl1-Bid inh: -7; Mcl1-Noxa inh: 20; TLR4 MyD88 comp: 7; Bim-Mcl-1: -5

How did CS(=O)(=O)c1sc(C#N)c2c1C(=O)CC(c1ccccc1)C2 (stereo not drawn) do in these assays?
NOD2 RIPK2 PPI: 99*; TLR9-MyD88 inh: 58*; Mcl1-Bid inh: 2; Mcl1-Noxa inh: 18; TLR9-MyD88 conf: 53*; BLA counter-1: 38; TLR9 CHO tox: 100*; NOD2 RIPK2 conf: 94*; BLA counter-2: 36*

How did Nc1c(C(=O)c2ccccc2)sc2nsc(SCCN3CCCC3)c12 do in these assays?
NOD2 RIPK2 PPI: 29*; TLR9-MyD88 inh: 28*; Mcl1-Bid inh: -28; Mcl1-Noxa inh: -16; TLR9-MyD88 conf: 21*; BLA counter-1: 18; TLR9 CHO tox: 9; NOD2 RIPK2 conf: 44*; BLA counter-2: 47*

How did Cc1cc(C(=O)N/N=C/c2ccco2)n[nH]1 do in these assays?
NOD2 RIPK2 PPI: -7; TLR9-MyD88 inh: -6; Mcl1-Bid inh: -25; Mcl1-Noxa inh: -8; TLR4 MyD88 comp: 3; Bim-Mcl-1: 0

Results for CC(=O)OCCn1c2nc(=O)[nH]c(=O)c-2nc2cc(C)c(C)cc21 ?
NOD2 RIPK2 PPI: 23*; TLR9-MyD88 inh: 21*; Mcl1-Bid inh: 96*; Mcl1-Noxa inh: 14; TLR9-MyD88 conf: 5; BLA counter-1: 6; TLR9 CHO tox: 3; NOD2 RIPK2 conf: 20; BLA counter-2: 23*

What do the screens show for `CN(C)c1ccc(/C=C2\Oc3ccc(C#Cc4cccc(N)c4)cc3C2=O)cc1`?
NOD2 RIPK2 PPI: 49*; TLR9-MyD88 inh: 45*; TLR9-MyD88 conf: 53*; BLA counter-1: 60*; TLR9 CHO tox: 4; NOD2 RIPK2 conf: 71*; BLA counter-2: 78*

Results for Cc1c(Cl)c(=O)n2c(=O)c(Cl)c(C)n12 ?
NOD2 RIPK2 PPI: 24*; TLR9-MyD88 inh: 26*; Mcl1-Bid inh: -40; Mcl1-Noxa inh: -10; TLR4 MyD88 comp: 9; Bim-Mcl-1: 3; TLR9-MyD88 conf: 12; BLA counter-1: 14; TLR9 CHO tox: 1; NOD2 RIPK2 conf: 37*; BLA counter-2: 40*

What do the screens show for `O=C(NCC(c1ccco1)N1CCCC1)c1cc(S(=O)(=O)N2CCOCC2)ccc1Cl` (stereo not drawn)?
NOD2 RIPK2 PPI: 0; TLR9-MyD88 inh: 1

What do the screens show for `C#CCOCCOCCOCCNc1nc(N2CCN(C(=O)[C@H](Cc3ccc(O)cc3)n3cc([C@@H](N)C(C)CC)nn3)CC2)nc(N2CCN(C(=O)[C@H](Cc3cc4ccccc4[nH]3)n3cc([C@@H](N)CC(C)C)nn3)CC2)n1` (stereo partly drawn)?
Mcl1-Bid inh: 41; Mcl1-Noxa inh: 37; TLR4 MyD88 comp: -7; Bim-Mcl-1: 0

Results for COC(=O)C(C)NC(=O)c1cn(-c2ccccc2OC)c(=O)c2ccccc12 (stereo not drawn) ?
NOD2 RIPK2 PPI: 1; TLR9-MyD88 inh: 4

How did CN(C)CC1CC/C(=C\c2ccc(O)cc2)C1=O (stereo not drawn) do in these assays?
NOD2 RIPK2 PPI: 65*; TLR9-MyD88 inh: 28*; TLR9-MyD88 conf: 24*; BLA counter-1: 2; TLR9 CHO tox: 97*

What do the screens show for `Nc1c(C(=O)OCC2CCCO2)c2nc3ccccc3nc2n1C1CCCC1` (stereo not drawn)?
NOD2 RIPK2 PPI: 4; TLR9-MyD88 inh: 2; TLR4 MyD88 comp: 4; Bim-Mcl-1: 1

How did O=C(CCCCCn1c(=O)[nH]c2ccsc2c1=O)NCc1ccc2c(c1)OCO2 do in these assays?
NOD2 RIPK2 PPI: -4; TLR9-MyD88 inh: -1; Mcl1-Bid inh: -10; Mcl1-Noxa inh: -4; TLR4 MyD88 comp: -7; Bim-Mcl-1: -1

Results for COC(=O)c1ccc(C2Nc3ccc(/C(C)=N/NC(=O)C(OC)c4ccccc4)cc3C3C=CCC32)cc1 (stereo not drawn) ?
NOD2 RIPK2 PPI: -1; TLR9-MyD88 inh: 0; TLR4 MyD88 comp: -2; Bim-Mcl-1: 13

What do the screens show for `COc1ccc(/C=C2/C(=O)N(Cc3ccccc3)N=C2C)cc1`?
NOD2 RIPK2 PPI: 15; TLR9-MyD88 inh: -2; Mcl1-Bid inh: -24; Mcl1-Noxa inh: 7; TLR4 MyD88 comp: 19; Bim-Mcl-1: -3

Results for O=C(CSc1nncs1)Nc1nccs1 ?
NOD2 RIPK2 PPI: 0; TLR9-MyD88 inh: 26*; TLR9-MyD88 conf: 0; BLA counter-1: -2; TLR9 CHO tox: -1
